Source: PubChem (several laboratories)
In the library only some 1.2% were active in any assay of this set; here they are far more common.
HIF activator – HIF pathway transcriptional activators, primary screen, cell-based, U2OS HRE-luciferase, luminescence; U2OS HRE-luciferase reporter; normalized: DMSO 0%, desferrioxamine 100%; activation, % at 7.5 µM (by protocol); actives 0.32% (n = 300,000);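 active = mean activation of at least 10% of the iron chelator positive control signal, with at least half of replicates also reaching 10%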
HDAC3 inh – HDAC3 deacetylase inhibitors, primary screen, biochemical, fluorescence, cell-free homogeneous; Histone deacetylase 3 (Homo sapiens), O15379; recombinant HDAC3, fluorogenic peptide/trypsin coupled; inhibition, % at 8.3 µM; actives 0.15% (n = 320,000); AID 2718, 2010; in the data active = inhibition above about 26%, passing the limit was not always enough
LANA-H2A inh – blockers of LANA interaction with H2A/H2B – biochemical, FP readout, HTS, primary screen; Protein LANA1 (Human herpesvirus 8 type P (isolate GK18)), Q9QR71; cell-free LANA-H2A/H2B peptide, fluorescence polarization; inhibition, % (test concentration not listed); actives 0.6% (n = 320,000); AID 2629, 2010; in the data active = inhibition mostly above about 10%, no sharp cut-off; inactive = mostly below about 6.7%
Target sequence (Q9QR71 whole entry, looked up): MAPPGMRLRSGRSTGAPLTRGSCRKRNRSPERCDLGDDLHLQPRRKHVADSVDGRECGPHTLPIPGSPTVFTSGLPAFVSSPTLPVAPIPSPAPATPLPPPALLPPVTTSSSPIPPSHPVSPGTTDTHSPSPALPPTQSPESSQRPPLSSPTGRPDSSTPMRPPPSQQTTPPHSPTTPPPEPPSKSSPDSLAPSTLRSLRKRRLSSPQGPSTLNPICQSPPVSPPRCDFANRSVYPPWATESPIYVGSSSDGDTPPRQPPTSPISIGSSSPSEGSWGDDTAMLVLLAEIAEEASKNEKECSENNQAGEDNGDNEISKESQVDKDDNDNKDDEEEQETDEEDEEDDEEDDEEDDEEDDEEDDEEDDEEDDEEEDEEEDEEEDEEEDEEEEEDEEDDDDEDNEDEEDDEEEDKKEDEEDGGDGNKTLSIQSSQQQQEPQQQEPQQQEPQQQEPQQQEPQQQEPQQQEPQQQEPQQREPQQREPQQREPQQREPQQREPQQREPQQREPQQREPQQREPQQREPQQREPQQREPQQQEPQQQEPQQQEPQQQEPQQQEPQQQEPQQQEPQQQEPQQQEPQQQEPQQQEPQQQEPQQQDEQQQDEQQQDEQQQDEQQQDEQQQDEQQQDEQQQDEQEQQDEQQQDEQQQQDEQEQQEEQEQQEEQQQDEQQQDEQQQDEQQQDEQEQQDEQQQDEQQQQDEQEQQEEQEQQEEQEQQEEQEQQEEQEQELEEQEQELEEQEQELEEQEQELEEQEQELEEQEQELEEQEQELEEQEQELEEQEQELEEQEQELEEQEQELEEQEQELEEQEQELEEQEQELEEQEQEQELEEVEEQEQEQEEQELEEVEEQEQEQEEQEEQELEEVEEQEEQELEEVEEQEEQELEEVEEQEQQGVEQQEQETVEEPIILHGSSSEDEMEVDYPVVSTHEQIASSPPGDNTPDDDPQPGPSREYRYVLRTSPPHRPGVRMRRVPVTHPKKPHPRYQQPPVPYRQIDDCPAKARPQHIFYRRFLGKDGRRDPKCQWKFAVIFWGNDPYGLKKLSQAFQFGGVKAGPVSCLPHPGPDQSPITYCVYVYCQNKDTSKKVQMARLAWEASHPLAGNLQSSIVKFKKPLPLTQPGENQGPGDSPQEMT
CR mimetic SO – reduction of superoxide in aged yeast, primary screen, HTS. S. cerevisiae aged cells, superoxide DHE fluorescence; active compounds read low. superoxide response (% of plate mean), % at 10 µM. actives 0.18% (n = 330,000);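 active = superoxide response under a set limit, about three screen SD below normal, cut at about 65% in these data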;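 also: yeast aged for seven days with compound at 30 °C before DHE staining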
CR mimetic CP – superoxide lowering in aged yeast cells, confirmation, cherry picked compounds; shares compounds with CR mimetic SO; S. cerevisiae aging, superoxide DHE fluorescence; active compounds read low; superoxide response (% of plate), % at 10 µM; actives 1% (n = 850);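 active = superoxide signal below 65% of the plate average of sample wells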;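 also: cells aged with compound for 7 days at 30 degrees C before staining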
DHE fluor count – DHE quenching or ROS scavenging interference in aged yeast, artefact control for yeast caloric restriction mimetic project, S. cerevisiae BY4741, flow cytometry. DHE fluorescence; active compounds read low. 850 tested, under 10 active. fluorescence response, % at 10 µM. AID 435000, 2010. shares compounds with CR mimetic SO;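 active = fluorescence response below 15%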;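 also: lower means stronger quenching of DHE signal or ROS scavenging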
Hits are given with their value; 0 = inactive; - = no result shown.

SMILES	HIF activator	HDAC3 inh	LANA-H2A inh	CR mimetic SO	CR mimetic CP	DHE fluor count
Cc1ccc(NC(=S)N2CCN(S(=O)(=O)c3ccccc3)CC2)cc1C	-	0	0	0	-	-
Fc1ccc(C2=CC(c3cccs3)n3nnnc3N2)cc1 (stereo unspecified)	0	0	0	0	-	-
Cc1cccc([C@@H](NC(=O)OC(C)(C)C)C(=O)OC(C)(C)C)c1	-	0	0	62	0	0
COc1ccc(S(=O)(=O)N2CCCC2)cc1C(=O)O	0	0	0	0	0	0
O=C(CN1CCN(S(=O)(=O)N2CCCCC2)CC1)Nc1cc(Cl)cc(Cl)c1	0	0	0	0	-	-
COc1cc(S(=O)(=O)Nc2ccccc2C)ccc1Cl	0	0	0	0	0	0
Cc1ccc(C2(CCNCc3ccc(N(C)C)cc3)CCOC(C(C)C)C2)cc1 (stereo unspecified)	0	0	0	0	-	-
COC(=O)c1ccc(NC(=O)COC(=O)c2cccc3c(=O)c(C)c(-c4ccccc4)oc23)cc1	0	0	0	0	-	-
CN(NC1OC(=O)c2ccccc21)c1ccc(Cl)cc1[N+](=O)[O-] (stereo unspecified)	0	0	0	55	0	0
Cc1cc(SCC(=O)NC2(C#N)CCCCC2)nc2c(C)cccc12	0	0	0	64	0	0
O=C(O)Cn1c2ccccc2c2ccccc21	0	0	0	0	0	0
Cc1ccc(CONC(=O)c2cccc([N+](=O)[O-])c2)cc1	-	0	0	0	-	-
Cc1ccc(-c2nnc(Nc3ccc4c(c3)OCO4)c3ccccc23)cc1S(=O)(=O)NCCO	0	0	0	0	0	0
COc1ccc(C(=O)N/N=C\c2coc3ccc(Cl)cc3c2=O)cc1	0	-	0	0	-	-
O=C(c1cccs1)n1nc(-c2ccccc2)nc1NCc1ccc(F)cc1	0	0	0	0	-	-
O=C(Cc1ccc(Cl)cc1)Nc1cc(S(=O)(=O)N2CCOCC2)ccc1N1CCCC1	0	0	0	0	0	0
CC1(C)Cc2c(sc(NC(=O)C(=O)N3CCCC3)c2C#N)CO1	0	0	0	0	-	-
CCOC(=O)c1cnc2cc(C)nn2c1C	0	0	0	0	-	-
Nc1nonc1-n1nnc(C(=O)N/N=C/c2ccccc2Br)c1CN1CCCC1	0	0	0	0	-	-
CC(C)c1ccc(/C=C/C(=O)NC(=S)Nc2ccc(CN3CCOCC3)cc2)cc1	0	0	0	61	0	0
COc1cc(-c2nnc(SCC(=O)OC3CCCCC3)o2)cc(OC)c1OC	0	0	0	0	-	-
CCOC(=O)NC(=O)/C(C#N)=N/Nc1ccc(F)cc1	0	0	0	0	0	0
CNS(=O)(=O)c1cc(-c2nnc(Nc3ccc(NC(C)=O)cc3)c3ccccc23)ccc1C	0	0	0	51	0	0
CSc1nc(N)nc2c1ncn2CC(=O)NCC1CCCO1 (stereo unspecified)	-	0	0	0	-	-
O=C(COc1ccccc1)Nc1ccncc1Cl	0	0	0	0	-	-
SMILES	HIF activator	HDAC3 inh	LANA-H2A inh	CR mimetic SO	CR mimetic CP	DHE fluor count
Cc1ccc(-c2nnc(Nc3ccc4c(c3)OCO4)c3ccccc23)cc1S(=O)(=O)NC(C)C	0	0	0	0	0	0
NNC(=O)Cn1c2ccccc2c2ccccc21	0	0	0	0	0	0
CCCCn1c2nc3ccccc3nc2c2c(=O)n(-c3ccccc3)cnc21	0	0	0	0	-	-
CC(C)CCn1c2ccccc2c2cc(CC(N)=O)ccc21	0	0	0	0	0	0
CN(CCOc1ccccc1)C(=O)C1CCC(=O)N(CCN2CCOCC2)C1 (stereo unspecified)	0	0	0	-	-	-
Cc1ccc(S(=O)(=O)NNC(=O)c2snnc2C)cc1	0	0	0	0	-	-
Cc1nc(C)c(C(=O)O)c(-c2ccsc2)c1C(=O)O	0	0	0	61	0	0
COc1ccc2nc(NC(=O)CSC3=NCCS3)sc2c1	0	0	0	0	-	-
CC1CN(S(=O)(=O)c2ccc(C(=O)N(CCCN(C)C)c3nc4c(Cl)cccc4s3)cc2)CC(C)O1 (stereo unspecified)	0	0	0	0	-	-
COc1cc(C(=O)Oc2ccccc2/C=N/NC(=O)c2ccc(C)c(Cl)c2)cc(OC)c1OC	0	0	0	0	-	-
Cc1ccc(S(=O)(=O)N2CCCC2)cc1C(=O)O	0	0	0	0	0	0
